Test results reported in PubChem BioAssay AID1159580 (chemical genetic matrix, 2015).
Where “and” joins values, the source holds several entries; their conditions need not be identical. Equal entries are not always repeated. Hit rate of the full screen: of about 5,500 compounds, about 2,000 (36%) were called active. About 18% were inconclusive and are not listed. Cut-off read from the data, not from the text of the source: active = normalized growth mostly below about 0.91 (no sharp cut-off); inconclusive = no clear call, values can overlap the other calls; inactive = mostly above about 0.92. Some of the results follow.

Assay: chemical genetic growth profiling, strain panel (AID 1159580);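 note: tested at 20 µM; growth read once vehicle control cultures reached saturation at 30 °C; 1 = growth at the plate median or of vehicle wells; lower values mean less growth of the strain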
Details: S. cerevisiae deletion strains, growth OD

Measured: normalized growth

COc1ccc2c(c1)[nH]c1c(C)nccc12
inactive: locus YAL013W, strain DEP1, stronger effect = lower value 1.02 | locus YAL021C, strain ccr4, stronger effect = lower value 0.978 | locus YAL026C, strain drs2, stronger effect = lower value 1 | locus YAL030W, strain snc1, stronger effect = lower value 1 | locus YBL061C, strain skt5, stronger effect = lower value 0.993 | locus YBR009C, strain hhf1, stronger effect = lower value 0.992 | locus YBR021W, strain FUR4, stronger effect = lower value 1.03 | locus YBR023C, strain chs3, stronger effect = lower value 1 | locus YBR171W, strain sec66, stronger effect = lower value 0.987 | locus YBR229C, strain ROT2, stronger effect = lower value 1.02 | locus YBR231C, strain swc5, stronger effect = lower value 0.994 | locus YBR279W, strain paf1, stronger effect = lower value 0.991 | locus YCL011C, strain gbp2, stronger effect = lower value 1.01 | locus YCL016C, strain dcc1, stronger effect = lower value 1 | locus YCL029C, strain bik1, stronger effect = lower value 0.968 | locus YCL061C, strain MRC1, stronger effect = lower value 0.994 | locus YCL069W, strain vba3, stronger effect = lower value 0.995 | locus YCR088W, strain abp1, stronger effect = lower value 1 | locus YDL005C, strain med2, stronger effect = lower value 0.994 | locus YDL035C, strain GPR1, stronger effect = lower value 0.998 | locus YDL040C, strain nat1, stronger effect = lower value 0.995 | locus YDL074C, strain BRE1, stronger effect = lower value 1.03 | locus YDL101C, strain DUN1, stronger effect = lower value 1.01 | locus YDL134C, strain PPH21, stronger effect = lower value 1.02 | locus YDL185W, strain tfp1, stronger effect = lower value 0.968 | locus YDL192W, strain arf1, stronger effect = lower value 0.979 | locus YDR001C, strain nth1, stronger effect = lower value 0.991 | locus YDR069C, strain doa4, stronger effect = lower value 0.997 | locus YDR101C, strain arx1, stronger effect = lower value 0.987 | locus YDR137W, strain rgp1, stronger effect = lower value 1.01 | locus YDR150W, strain NUM1, stronger effect = lower value 0.978 | locus YDR159W, strain sac3, stronger effect = lower value 1.01 | locus YDR162C, strain NBP2, stronger effect = lower value 1.02 | locus YDR195W, strain ref2 1.01 | locus YDR297W, strain sur2, stronger effect = lower value 0.999 | locus YDR318W, strain mcm21, stronger effect = lower value 0.986 | locus YDR334W, strain swr1, stronger effect = lower value 0.991 | locus YDR335W, strain msn5, stronger effect = lower value 0.994 | locus YDR388W, stronger effect = lower value 0.98 | locus YDR392W, strain spt3, stronger effect = lower value 0.991 | locus YDR502C, strain sam2, stronger effect = lower value 0.995 | locus YEL003W, strain gim4, stronger effect = lower value 0.988 | locus YEL037C, strain rad23, stronger effect = lower value 0.991 | locus YEL061C, strain CIN8 (second series), stronger effect = lower value 0.99 | locus YEL061C, strain CIN8, stronger effect = lower value 1.01 | locus YER015W, strain faa2, stronger effect = lower value 0.988 | locus YER016W, strain bim1, stronger effect = lower value 0.997 | locus YER110C, stronger effect = lower value 0.969 | locus YER111C, strain swi4, stronger effect = lower value 0.998 | locus YER155C, strain BEM2 (second series), stronger effect = lower value 0.95 | locus YER155C, strain BEM2, stronger effect = lower value 1.01 | locus YER167W, strain BCK2, stronger effect = lower value 1 | locus YFR010W, strain ubp6, stronger effect = lower value 0.982 | locus YGL078C, strain dbp3, stronger effect = lower value 0.972 | locus YGL086W, strain mad1, stronger effect = lower value 0.981 | locus YGL167C, strain pmr1, stronger effect = lower value 0.991 | locus YGL173C, strain kem1, stronger effect = lower value 0.999 | locus YGL227W, strain vid30, stronger effect = lower value 0.984 | locus YGL240W, strain doc1, stronger effect = lower value 0.989 | locus YGL248W, strain PDE1, stronger effect = lower value 1.02 | locus YGL253W, strain hxk2, stronger effect = lower value 0.995 | locus YGR078C, strain PAC10, stronger effect = lower value 1.03 | locus YGR135W, strain pre9, stronger effect = lower value 0.981 | locus YGR229C, strain SMI1, stronger effect = lower value 1.07 | locus YGR252W, strain gcn5, stronger effect = lower value 0.931 | locus YHR013C, strain ard1, stronger effect = lower value 1.01 | locus YHR027C, strain rpn1, stronger effect = lower value 0.991 | locus YHR030C, strain SLT2, stronger effect = lower value 1.01 and 1.02 | locus YHR079C, strain IRE1 (second series), stronger effect = lower value 0.988 | locus YHR079C, strain IRE1, stronger effect = lower value 1.03 | locus YHR094C, strain hxt1, stronger effect = lower value 0.963 | locus YHR129C, strain ARP1, stronger effect = lower value 1.01 | locus YHR142W, strain chs7, stronger effect = lower value 1.01 | locus YHR200W, strain rpn10, stronger effect = lower value 0.97 | locus YIL066C, strain RNR3, stronger effect = lower value 1.02 | locus YIL073C, strain SPO22, stronger effect = lower value 0.887 | locus YIL125W, strain kgd1, stronger effect = lower value 0.986 | locus YIR030C, strain dcg1, stronger effect = lower value 0.994 | locus YJL092W, strain hpr5, stronger effect = lower value 0.996 | locus YJL095W, strain BCK1 (second series), stronger effect = lower value 1 | locus YJL095W, strain BCK1, stronger effect = lower value 1.07 and 1.01 | locus YJL115W, strain asf1, stronger effect = lower value 0.979 | locus YJL129C, strain trk1, stronger effect = lower value 0.987 | locus YJL134W, strain LCB3, stronger effect = lower value 1.01 | locus YJL154C, strain vps35, stronger effect = lower value 1 | locus YJL164C, strain tpk1, stronger effect = lower value 0.997 | locus YJL166W, strain qcr8, stronger effect = lower value 0.991 | locus YJL168C, strain set2, stronger effect = lower value 0.996 | locus YJL187C, strain SWE1 (second series), stronger effect = lower value 1.01 | locus YJR043C, strain POL32, stronger effect = lower value 0.989 | locus YJR066W, strain TOR1, stronger effect = lower value 0.972
